# Results taken from PubChem BioAssay (NCATS).
# Results filed as inconclusive are left out. Calls of active or inactive are those of the source. Calls come from the whole dose curve; tested in HEK293 reporter line.
# Test: qHTS for Inhibitors of the Functional Ribonucleoprotein Complex (vRNP) of Lassa (LASV) Arenavirus: LASV Primary Screen - GLuc reporter signal (AID 1347082); note: nearly all actives have a fitted effect of over 60% in size
# Settings: LASV minigenome vRNP, Gaussia luciferase reporter; series mostly up to 57.5 µM; activity change, negative = inhibition: at the top concentration
# % is set by controls: 0 for no effect and ±100 for the full control effect.
Compound,"activity change, negative = inhibition",Potency
CC=CC1=C(C(=O)O)N2C(=O)[C@H](NC(=O)[C@H](N)c3ccc(O)cc3)[C@@H]2SC1,2.26% (inactive),–
Cc1ccsc1/C=C/C1=NCCCN1C,2.69% (inactive),–
Cc1cn([C@@H]2O[C@H](CO)[C@@H](O)[C@H]2F)c(=O)[nH]c1=O,2.77% (inactive),–
O=c1cc(O)c(Cl)c[nH]1,–,inactive
O=C1c2ccccc2C(=O)c2c1ccc(O)c2O,2.25% (inactive),–
CCCNC(C)C(=O)Nc1c(C)csc1C(=O)OC (stereo unspecified),-3.63% (inactive),–
Cc1ccc(S(=O)(=O)NC(=O)NC2CCCCC2)cc1,3.14% (inactive),–
CCCNC(C)C(=O)Nc1ccccc1C (stereo unspecified),–,inactive
COc1cc(C(=O)NC2CCCNC2)cc(OC)c1OC (stereo unspecified),13.5% (inactive),–
Cc1cc(C(C#N)c2ccc(Cl)cc2)c(Cl)cc1NC(=O)c1cc(I)cc(I)c1O (stereo unspecified),-15.5% (inactive),–
COC(=O)c1cc(Cl)c(NC(C)=O)cc1OC,4.83% (inactive),–
Cc1ccccc1C(=O)N1CC/C(=N\OS(=O)(=O)O)c2ccc(Cl)cc21,4.46% (inactive),–
O=C(CCCl)NCc1ccccc1,-0.411% (inactive),–
NC(=O)COCCN1CCN(C(c2ccccc2)c2ccc(Cl)cc2)CC1 (stereo unspecified),-11.6% (inactive),–
COc1c2occc2c(OC)c2c(=O)cc(C)oc12,0.821% (inactive),–
O=C(NCC(O)CO)c1c(I)c(C(=O)NCC(O)CO)c(I)c(N(CCO)C(=O)CO)c1I (stereo unspecified),-2.7% (inactive),–
Cc1coc2ccccc2c1=O,-5.66% (inactive),–
Nc1ccc(S(N)(=O)=O)cc1,–,inactive
O=[N+]([O-])c1cncn1CCN1CCOCC1,-1.8% (inactive),–

Compound,"activity change, negative = inhibition",Potency
CC(=O)Nc1ccc(OC(=O)c2ccccc2OC(C)=O)cc1,4.37% (inactive),–
CCCCCCCCCCCCCCCCCC(=O)OCC(O)CO (stereo unspecified),-0.853% (inactive),–
NCc1ccc(S(N)(=O)=O)cc1,-7.41% (inactive),–
O=C(CS(=O)Cc1ccco1)NC/C=C\COc1cc(CN2CCCCC2)ccn1 (stereo unspecified),1.63% (inactive),–
CCCCOCCOC(=O)c1cccnc1,-0.628% (inactive),–
CCOC(=O)c1cnc2c(cnn2CC)c1NN=C(C)C,–,inactive
CCCCCCCCCCCCCCCCO,–,inactive
CC(O)(P(=O)(O)O)P(=O)(O)O,-13.3% (inactive),–
O=C(O)c1ccc(S(=O)(=O)N(Cl)Cl)cc1,-6.19% (inactive),–
CCOc1ccc(NC(=O)CC(C)O)cc1 (stereo unspecified),11% (inactive),–
NCC[C@H](O)C(=O)N[C@@H]1C[C@H](N)[C@@H](O[C@H]2O[C@H](CN)[C@@H](O)[C@H](O)[C@@H]2O)[C@H](O)[C@@H]1O[C@H]1O[C@H](CO)[C@@H](O)[C@H](N)[C@@H]1O,-6.8% [at 0.757 µM] (inactive),–
CC(C)(C)CC(C)(C)c1ccc(O)c(-n2nc3ccccc3n2)c1,5.07% (inactive),–
Cc1cc(NS(=O)(=O)c2ccc(N)cc2)no1,–,inactive
Cc1ccnc(NS(=O)(=O)c2ccc(N)cc2)n1,-3.01% (inactive),–
O=C(O)Cc1ccc(OCCNC[C@H](O)c2ccccc2)cc1,-34.8% (inactive),–
CC(=O)OCC(=O)[C@@]1(O)[C@H](OC(C)=O)C[C@H]2[C@@H]3CCC4=CC(=O)C=C[C@]4(C)[C@@]3(F)[C@@H](O)C[C@@]21C,-9.01% (inactive),–
Cc1cc(CC(=O)O)c(C)n1-c1ccc(Cl)cc1,0.948% (inactive),–
CN(CC1(C)CCCO1)S(=O)(=O)c1ccc(Cl)c(S(N)(=O)=O)c1 (stereo unspecified),6.78% (inactive),–
O=C(O)CN(CCN(CC(=O)O)CC(=O)O)CCN(CC(=O)O)CC(=O)O,–,inactive

# Test: qHTS for Inhibitors of the Functional Ribonucleoprotein Complex (vRNP) of Lassa (LASV) Arenavirus: Viability assay - alamar blue signal for LASV Primary Screen (AID 1347083); note: nearly all actives have a fitted effect of over 80% in size
# Settings: cell viability, alamar blue fluorescence (LASV minigenome counter-screen); series mostly up to 57.5 µM; activity change, negative = reduced viability: at the top concentration
Compound,"activity change, negative = reduced viability",Potency
CC=CC1=C(C(=O)O)N2C(=O)[C@H](NC(=O)[C@H](N)c3ccc(O)cc3)[C@@H]2SC1,-0.436% (inactive),–
Cc1ccsc1/C=C/C1=NCCCN1C,4.64% (inactive),–
Cc1cn([C@@H]2O[C@H](CO)[C@@H](O)[C@H]2F)c(=O)[nH]c1=O,2.12% (inactive),–
O=c1cc(O)c(Cl)c[nH]1,–,inactive
O=C1c2ccccc2C(=O)c2c1ccc(O)c2O,-11.8% (inactive),–
CCCNC(C)C(=O)Nc1c(C)csc1C(=O)OC (stereo unspecified),5.1% (inactive),–
Cc1ccc(S(=O)(=O)NC(=O)NC2CCCCC2)cc1,17% (inactive),–
CCCNC(C)C(=O)Nc1ccccc1C (stereo unspecified),–,inactive
COc1cc(C(=O)NC2CCCNC2)cc(OC)c1OC (stereo unspecified),-0.861% (inactive),–
Cc1cc(C(C#N)c2ccc(Cl)cc2)c(Cl)cc1NC(=O)c1cc(I)cc(I)c1O (stereo unspecified),18.3% (inactive),–
COC(=O)c1cc(Cl)c(NC(C)=O)cc1OC,6.35% (inactive),–
Cc1ccccc1C(=O)N1CC/C(=N\OS(=O)(=O)O)c2ccc(Cl)cc21,14.4% (inactive),–
O=C(CCCl)NCc1ccccc1,1.24% (inactive),–
NC(=O)COCCN1CCN(C(c2ccccc2)c2ccc(Cl)cc2)CC1 (stereo unspecified),21.6% (inactive),–
COc1c2occc2c(OC)c2c(=O)cc(C)oc12,-7.11% (inactive),–
O=C(NCC(O)CO)c1c(I)c(C(=O)NCC(O)CO)c(I)c(N(CCO)C(=O)CO)c1I (stereo unspecified),-0.978% (inactive),–
Cc1coc2ccccc2c1=O,7.14% (inactive),–
Nc1ccc(S(N)(=O)=O)cc1,–,inactive
O=[N+]([O-])c1cncn1CCN1CCOCC1,2.14% (inactive),–

Compound,"activity change, negative = reduced viability",Potency
CC(=O)Nc1ccc(OC(=O)c2ccccc2OC(C)=O)cc1,0.899% (inactive),–
CCCCCCCCCCCCCCCCCC(=O)OCC(O)CO (stereo unspecified),1.51% (inactive),–
NCc1ccc(S(N)(=O)=O)cc1,4.89% (inactive),–
O=C(CS(=O)Cc1ccco1)NC/C=C\COc1cc(CN2CCCCC2)ccn1 (stereo unspecified),5.42% (inactive),–
CCCCOCCOC(=O)c1cccnc1,-12.7% (inactive),–
CCOC(=O)c1cnc2c(cnn2CC)c1NN=C(C)C,–,inactive
CCCCCCCCCCCCCCCCO,–,inactive
CC(O)(P(=O)(O)O)P(=O)(O)O,6.52% (inactive),–
O=C(O)c1ccc(S(=O)(=O)N(Cl)Cl)cc1,6.12% (inactive),–
CCOc1ccc(NC(=O)CC(C)O)cc1 (stereo unspecified),29.1% (inactive),–
NCC[C@H](O)C(=O)N[C@@H]1C[C@H](N)[C@@H](O[C@H]2O[C@H](CN)[C@@H](O)[C@H](O)[C@@H]2O)[C@H](O)[C@@H]1O[C@H]1O[C@H](CO)[C@@H](O)[C@H](N)[C@@H]1O,-4.3% [at 0.757 µM] (inactive),–
CC(C)(C)CC(C)(C)c1ccc(O)c(-n2nc3ccccc3n2)c1,1.16% (inactive),–
Cc1cc(NS(=O)(=O)c2ccc(N)cc2)no1,11% (inactive),–
Cc1ccnc(NS(=O)(=O)c2ccc(N)cc2)n1,-0.178% (inactive),–
O=C(O)Cc1ccc(OCCNC[C@H](O)c2ccccc2)cc1,-91.2% (inactive),–
CC(=O)OCC(=O)[C@@]1(O)[C@H](OC(C)=O)C[C@H]2[C@@H]3CCC4=CC(=O)C=C[C@]4(C)[C@@]3(F)[C@@H](O)C[C@@]21C,6.46% (inactive),–
Cc1cc(CC(=O)O)c(C)n1-c1ccc(Cl)cc1,18.9% (inactive),–
CN(CC1(C)CCCO1)S(=O)(=O)c1ccc(Cl)c(S(N)(=O)=O)c1 (stereo unspecified),8.76% (inactive),–
O=C(O)CN(CCN(CC(=O)O)CC(=O)O)CCN(CC(=O)O)CC(=O)O,–,inactive
